Measurements published in PubChem BioAssay AID1347074 (Center for Chemical Genomics, University of Michigan, 2019).
Out of some 47,000 compounds screened, about 2,800 (6%) were called active. This excerpt belongs to a sample that is enriched for actives. Values without a mark were called inactive. Cut-off read from the data, not from the text of the source: active = z-score above about 3 (passing the limit was not always enough); inactive = the rest.

Each molecule was assayed against Endoribonuclease Dicer (Homo sapiens) (UniProt Q9UPY3) (assay: inhibitors of Dicer pre-microRNA processing, primary screen, biochemical, cat-ELCCA, chemiluminescence (AID 1347074;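 note: plate controls were vehicle for no effect and no enzyme for full effect; higher signal means more uncleaved substrate so more Dicer inhibition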)). Details: cat-ELCCA pre-miR-21 Dicer processing, at 25 µM, hits give high values.
Sequence of Endoribonuclease Dicer (Homo sapiens) (Q9UPY3 whole entry, looked up): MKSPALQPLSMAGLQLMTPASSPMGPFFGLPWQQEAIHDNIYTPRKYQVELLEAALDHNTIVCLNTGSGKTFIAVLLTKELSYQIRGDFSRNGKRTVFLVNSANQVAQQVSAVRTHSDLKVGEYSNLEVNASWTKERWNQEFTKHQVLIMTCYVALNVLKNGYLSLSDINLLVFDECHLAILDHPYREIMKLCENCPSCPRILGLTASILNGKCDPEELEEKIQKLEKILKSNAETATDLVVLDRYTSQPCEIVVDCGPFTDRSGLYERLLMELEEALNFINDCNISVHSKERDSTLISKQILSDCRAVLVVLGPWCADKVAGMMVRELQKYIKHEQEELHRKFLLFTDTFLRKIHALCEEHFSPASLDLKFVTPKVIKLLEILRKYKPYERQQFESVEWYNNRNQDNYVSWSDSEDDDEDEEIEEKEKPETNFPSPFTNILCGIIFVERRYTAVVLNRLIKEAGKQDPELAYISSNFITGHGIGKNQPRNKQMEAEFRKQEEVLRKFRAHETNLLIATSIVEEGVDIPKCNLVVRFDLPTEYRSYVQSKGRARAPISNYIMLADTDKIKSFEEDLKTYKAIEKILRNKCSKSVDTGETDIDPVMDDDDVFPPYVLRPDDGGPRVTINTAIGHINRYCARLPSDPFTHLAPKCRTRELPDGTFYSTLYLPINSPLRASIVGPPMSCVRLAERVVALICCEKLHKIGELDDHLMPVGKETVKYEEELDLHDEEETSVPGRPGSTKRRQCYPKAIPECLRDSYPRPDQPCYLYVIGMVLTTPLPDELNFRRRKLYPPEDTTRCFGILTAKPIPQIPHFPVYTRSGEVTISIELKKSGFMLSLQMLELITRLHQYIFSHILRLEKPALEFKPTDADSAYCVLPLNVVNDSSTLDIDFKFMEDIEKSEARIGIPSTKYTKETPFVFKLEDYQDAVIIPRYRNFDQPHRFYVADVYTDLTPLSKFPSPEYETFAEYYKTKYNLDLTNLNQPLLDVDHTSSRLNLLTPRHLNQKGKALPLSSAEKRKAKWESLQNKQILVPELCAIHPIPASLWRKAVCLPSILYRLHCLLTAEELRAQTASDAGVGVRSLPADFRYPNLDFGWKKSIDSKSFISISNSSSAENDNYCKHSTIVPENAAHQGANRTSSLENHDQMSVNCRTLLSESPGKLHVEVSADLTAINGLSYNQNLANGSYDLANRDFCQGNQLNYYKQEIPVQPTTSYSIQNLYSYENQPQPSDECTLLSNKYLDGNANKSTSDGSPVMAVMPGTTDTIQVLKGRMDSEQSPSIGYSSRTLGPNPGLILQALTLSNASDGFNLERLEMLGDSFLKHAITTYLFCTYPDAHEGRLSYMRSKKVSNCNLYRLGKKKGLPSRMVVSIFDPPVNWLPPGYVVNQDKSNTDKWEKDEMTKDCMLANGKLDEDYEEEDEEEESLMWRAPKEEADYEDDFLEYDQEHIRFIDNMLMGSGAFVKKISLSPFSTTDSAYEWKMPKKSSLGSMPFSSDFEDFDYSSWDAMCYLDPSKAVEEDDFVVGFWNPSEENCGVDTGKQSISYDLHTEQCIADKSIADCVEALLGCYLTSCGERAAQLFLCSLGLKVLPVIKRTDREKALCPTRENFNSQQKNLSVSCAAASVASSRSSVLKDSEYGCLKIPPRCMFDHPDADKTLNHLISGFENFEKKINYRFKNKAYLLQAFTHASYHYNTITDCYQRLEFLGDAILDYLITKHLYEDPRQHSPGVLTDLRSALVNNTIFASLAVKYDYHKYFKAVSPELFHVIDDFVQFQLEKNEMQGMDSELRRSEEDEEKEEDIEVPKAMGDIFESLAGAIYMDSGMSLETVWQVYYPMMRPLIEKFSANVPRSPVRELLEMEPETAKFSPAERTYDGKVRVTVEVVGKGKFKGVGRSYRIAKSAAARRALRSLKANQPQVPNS

Row | SMILES | z-score
1 | Cc1ccc(OS(=O)(=O)c2ccc(F)cc2)c([N+](=O)[O-])n1 | -1.06
2 | CSC(=Nc1ccccc1C(F)(F)F)N1CCCC1 | 1.69
3 | CCN(CC)c1ccc(C2Nc3ccccc3-c3cc(C)nn32)c(O)c1 (configuration not stated) | 0.47
4 | C=CCn1c(Oc2ccccc2Cl)nc2c1c(=O)n(C)c(=O)n2C | 0.6
5 | COC(=O)c1c(C)oc2ccc(NS(=O)(=O)c3cccc4cccnc34)cc12 | 3.25 (active)
6 | Cc1cc(-c2ccccc2)n2nc(C)cc2n1 | 0.05
7 | CCOc1ccc(-c2cc(O)cc3sc(=O)oc23)cc1 | 5.74 (active)
8 | Nc1nc2c(c(=O)[nH]1)C(c1ccccc1F)CC(=O)N2 (configuration not stated) | -1.01
9 | COc1ccccc1C(=O)CC1(O)C(=O)Nc2ccc(Cl)cc21 (configuration not stated) | 6.27
10 | COc1csc2nc(C)cc(C)c12 | 2.93
11 | CCOC(=O)N1CCc2c(sc3c2C(=O)NC(c2ccccc2F)N3)C1 (configuration not stated) | 1.08
12 | Nc1c(C(=O)NNC(=S)Nc2ccccc2)cnn1-c1ccccc1 | 3.4 (active)
13 | NNC(=O)Cn1nnc(-c2cccc(Cl)c2Cl)n1 | 7.9
14 | Cn1nccc1NS(=O)(=O)c1ccc(F)cc1 | -0.57
15 | OC(CN1CCN(C(c2ccccc2)c2ccccc2)CC1)Oc1cccc(C(F)(F)F)c1 (configuration not stated) | 2.86
16 | COc1ccc(-c2cc(C(F)(F)F)nc(SCC(=O)NC3CC3)n2)cc1OC | -0.37
17 | O=C(O)C1Nc2ccc(Cl)cc2C2C=CCC12 (configuration not stated) | 15.4 (active)
18 | O=c1c2c(-c3ccc(Cl)cc3)csc2nc2c3ccccc3c(N3CCN(CCO)CC3)nn12 | -0.37
19 | CCCC1=NN(c2ccc(S(N)(=O)=O)cc2)C(=O)C1 | -4.3
20 | Cc1cc2n(n1)C(c1cc(C(C)(C)C)c(O)cc1O)Nc1ccccc1-2 (configuration not stated) | 3.4 (active)
21 | CCCCSc1nnc2c(n1)OC=Nc1ccc(Br)cc1-2 | 1.93
22 | Cc1cccc(NC(c2cccc(F)c2)c2ccc3ccc(C)nc3c2O)n1 (configuration not stated) | 0.62
23 | COc1ccc(-c2cn3ccc(C)cc3n2)cc1F | 3.54 (active)
24 | COC(=O)c1sccc1NNS(=O)(=O)c1ccc(C)cc1 | 0.67
25 | Nc1nc(COc2ccccc2Cl)ncc1S(=O)(=O)c1ccccc1 | -2.39

Row | SMILES | z-score
26 | COC(=O)c1scc(C)c1NC(=O)C1=Cc2cc(Cl)ccc2OC1 | -0.31
27 | Cc1ccc2nsnc2c1S(=O)(=O)N1CCCC1C(=O)O (configuration not stated) | -1.03
28 | COC(=O)c1c(NC(=O)CCCOc2ccc(Cl)cc2)sc2c1CCCC2 | 4.01 (active)
29 | Cc1ccnc(NC(c2ccc(O)cc2)c2ccc3ccc(C)nc3c2O)c1 (configuration not stated) | 4.59 (active)
30 | Nc1cccc(-c2cc(-c3ccccc3)nc(-c3cccc(N)c3)n2)c1 | 8.06 (active)
31 | Cc1cc(C)c2oc(-c3ccc(C)c(NC(=O)C(C)C)c3)nc2c1 | 0.37
32 | COC(=O)c1c(C)oc2ccc(N(C(=O)Oc3ccccc3)S(=O)(=O)c3ccccc3)cc12 | -0.23
33 | CCCc1n(CC(O)COc2ccc(C)cc2)c2ccccc2[n+]1C (configuration not stated) | -0.91
34 | Cc1nc(-c2ccc(S(=O)(=O)N3CCCN(c4ncc(C(F)(F)F)cc4Cl)CC3)s2)cs1 | -1.58
35 | O=C(CSc1nc2ccccc2nc1N1CCCC1)NCc1cccs1 | 3.04 (active)
36 | CC1(C)N=C(N)N=C(N)N1c1ccccc1C(F)(F)F | 1.59
37 | COc1c(Br)cc([N+](=O)[O-])c(OC)c1C(N)=O | -0.32
38 | CCc1ccc(C(=O)/C=C/Sc2ccccn2)cc1 | 4.22 (active)
39 | COc1cccc(C2Nc3cccc4cccc(c34)N2)c1 | 3.24 (active)
40 | COC(=O)c1cc(NC(=O)NC(=O)c2c(Cl)cccc2Cl)ccc1S(=O)(=O)Cc1ccc(Cl)cc1 | 1.45
41 | C=CCc1ccc(OCc2ccc(C(=O)OC)cc2)c(OC)c1 | 0.92
42 | CCS(=O)(=O)n1nc(-c2ccc(OC)cc2)nc1SC | 3.58 (active)
43 | C=CCOc1ccc(C2c3c(oc4ccccc4c3=O)C(=O)N2c2ccc(C)cn2)cc1 (configuration not stated) | 0.29
44 | Cc1nc(-c2cc(C#N)c(SCCNS(=O)(=O)c3ccc(Cl)cc3Cl)nc2C)cs1 | -0.5
45 | COC(=O)c1sc(C(F)(F)F)c(-c2ccccc2)c1S(=O)(=O)N(C)C | 0.21
46 | O=C(NC1(NCc2ccc(Cl)cc2)C(=O)c2ccccc2C1=O)c1ccc(C(F)(F)F)cc1 | 0.41
47 | Cc1ccc(-c2nc3ccccc3[nH]2)cc1N | 0.04
48 | CCOC(=O)C(NC(=O)c1ccccc1)(OC(C)C)C(F)(F)F (configuration not stated) | 0.49
49 | O=C(NCc1ccccn1)C(=O)Nc1cccc(Br)c1 | 1.05
50 | O=C(Nc1cccc(F)c1)c1sc2ccccc2c1Cl | 4.06 (active)

Row | SMILES | z-score
51 | O=C(O)c1ccc(N2C(=O)CC(N3CCCCC3)C2=O)cc1 (configuration not stated) | -0.35
52 | Cc1ccc(O)c(-c2cnc3ccccc3n2)c1 | -1.69
53 | CCOC(=O)c1sc(N2C(=O)c3oc4ccccc4c(=O)c3C2c2cccs2)nc1C (configuration not stated) | 1.43
54 | O=c1c(-c2ccccc2)coc2cc(O)ccc12 | 3.37 (active)
55 | Clc1ccc(Cn2c(-c3ccco3)nc3ccccc32)cc1 | 2.46
56 | O=C(O)CCc1nc2ccccc2[nH]c1=O | -2.59
57 | COc1cc(/C=C2/N=C(c3ccccc3)N(C)C2=O)cc(OC)c1OC | 2.54
58 | Cc1ccc(-c2nnc(N3CCOCC3)c3ccccc23)cc1S(=O)(=O)N1CCCCC1 | -4.68
59 | COC(=O)c1sccc1Oc1ccc(Cl)cc1[N+](=O)[O-] | -0.2
60 | CCOC(=O)c1cc(Sc2ccccc2)cc(C(=O)OCC)n1 | -0.71
61 | CCc1nc(-c2ccc(-c3ccccc3)nc2OC)no1 | 0.85
62 | N#Cc1cn(Cc2ccccc2Cl)c(=O)[nH]c1=O | 0.24
63 | C=CCNC(=O)CSc1nc2c(c(C(F)(F)F)n1)CCc1ccccc1-2 | 1.7
64 | O=C(C1Sc2nnc(-c3ccccc3)n2NC1c1ccc(F)cc1)N1CCOCC1 (configuration not stated) | 2.92
65 | CSc1scc(NC(=O)Nc2cc(Cl)cc(Cl)c2)c1S(=O)(=O)C(C)C | 30.2 (active)
66 | CCCC1CCc2c(sc(NC(=O)COc3ccc(Cl)cc3)c2C(N)=O)C1 (configuration not stated) | -0.31
67 | CC(C)=Cc1nc2cccc(F)c2c(=O)o1 | 0.25
68 | Cc1ccc2c(c1)sc1ncc(NC(=O)c3ccc(C(C)(C)C)cc3)c(=O)n12 | -1.01
69 | COc1ccc(O)c(C2=NN3C(C2)c2cccc(OC)c2OC3c2ccccc2)c1 (configuration not stated) | 1.51
70 | Cn1nc(-c2ccc(Cl)cc2)[nH]c1=O | -1.42
71 | Cc1ccc(O)c(C2=NN3C(C2)c2cc(Cl)ccc2OC3c2ccncc2)c1 (configuration not stated) | -0.01
72 | COc1ccc(-c2noc(-c3ccc(Cl)cc3)n2)cc1OC1CCCC1 | -0.55
73 | CCOC(=O)c1cc(-c2ccccc2)sc1NC(=S)N1CCN(c2ccccc2)CC1 | 1.09
74 | CCOC(=O)Cc1csc(NC(=O)Nc2cccc3ccccc23)n1 | 6.9
75 | N#Cc1cccc(CSc2ncnc(N)n2)c1 | 3.87 (active)

Row | SMILES | z-score
76 | CC(C)Oc1ccc(C2N3CC4(C)CN2CC(C)(C3)C4)cc1 (configuration not stated) | 2.35
77 | CC1=C(C(=O)OCCc2ccccc2)C(c2cccs2)C2=C(CCCC2=O)N1 (configuration not stated) | 0.14
78 | Cc1nc2cc(CO)ccc2n1-c1ccccc1 | -1.15
79 | Cc1cccc(Cl)c1N=C(N)N=C(N)N | 1.97
80 | N#Cc1ccc(N2CCN(C(=O)c3cc(-c4ccc(Cl)cc4)oc3C(F)(F)F)CC2)cc1 | 0.32
81 | CCOC(=O)C(Nc1cccc(Cl)c1)C(=O)OCC | -1.26
82 | O=[N+]([O-])c1cc(-c2cnc3ccccc3n2)ccc1Sc1ccccn1 | 15.7
83 | O=[N+]([O-])c1ccc(CC(O)N2CCN(c3nc4ccc(Cl)cc4s3)CC2)cc1 (configuration not stated) | -0.91
84 | Cc1ccc2nc(-c3ccc(NS(=O)(=O)c4ccc(Cl)s4)cc3)sc2c1 | 4.31 (active)
85 | Cc1ccc(N2CC(=O)N(/N=C/c3ccc4c(c3)OCO4)CC2=O)cc1 | 3.3 (active)
86 | CCN1C(=O)C2(/C(=C(/O)c3ccc(OC)c(C)c3)C(=O)C(=O)N2CCCOC)c2ccccc21 (configuration not stated) | 1.63
87 | CSCC(CSC)OC(=O)NC(=O)c1c(Cl)cccc1Cl | -0.86
88 | O=C(Nc1ccc(F)cc1F)N1CCN(c2ccccn2)CC1 | 2.53
89 | Cc1cc(C)c2c(c1)-c1cc(C)nn1C(c1ccc(O)cc1)N2 (configuration not stated) | 2.1
90 | CC1=NOC(=O)C1C(c1cccc(Br)c1)c1c(C)[nH]n(-c2ccccc2)c1=O (configuration not stated) | -4.75
91 | Oc1ccc(C2Nc3cccc4cccc(c34)N2)cc1 | 0.15
92 | COc1ccccc1C1CCN(S(=O)(=O)c2ccc(Oc3c(Cl)cccc3[N+](=O)[O-])cc2)CC1 | 1.46
93 | CS(=O)(=O)N(CC(=O)O)c1cccc2ccccc12 | -1.7
94 | CN(C)/C=C1\C(=O)c2ccc(Cl)cc2N(Cc2c(F)cccc2Cl)S1(=O)=O | -0.82
95 | CC1=C(C(=O)OCc2ccccc2)C(c2ccc3c(c2)OCO3)C2=C(CC(c3cccs3)CC2=O)N1 (configuration not stated) | 3.65 (active)
96 | O=C1Nc2ccc(Br)cc2C1O (configuration not stated) | -6.13
97 | Cc1nc2ccccc2c2c1C(=O)N(c1ccc(C(=O)OCC(=O)c3ccccc3)cc1)C2=O | 0.06
